# PubChem BioAssay (Tox21)
# Unmarked numbers belong to inactive results. Inconclusive results are not listed. Where a call stands in place of a potency, no number is given. Active and inactive are the calls of the source. Unless noted, calls follow the shape of the dose curve; as a rule, active = well fitted curve in the direction sought with a large enough effect in the repeat runs; inconclusive = weak or mixed curves; inactive = no such curve, though single readings can be large; an effect the other way counts as inactive or inconclusive.
# Key:
# [1] = qHTS assay to identify small molecule antagonists of the estrogen related receptor (ERR) signaling pathway from Tox21 library - cell viability counter screen (AID 1224834); also: nearly all actives have a fitted effect of over 30% in size
# Summary of the method: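 In this quantitative HTS format, ERR cells receive compounds in DMSO and are incubated for 17.5 h at 37 C. Live-cell protease activity is then detected with CellTiter-Fluor.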
# [2] = target: Luciferin 4-monooxygenase (Photinus pyralis) (UniProt P08659); assay: qHTS assay to identify small molecule inhibitors of firefly luciferase (AID 1224835); also: nearly all actives have a fitted effect of over 25% in size; also: potency is read from the fitted curve at half-maximal effect
# Summary of the method: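 Inhibition of purified Photinus luciferase is measured by luminescence. Substrate levels (D-luciferin, ATP) sit at their KM values. Each compound is tested in a concentration series.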
# [3] = qHTS assay to identify small molecule antagonists of the constitutive androstane receptor (CAR) signaling pathway - cell viability counter screen (AID 1224837); also: nearly all actives have a fitted effect of over 45% in size
# Summary of the method: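 In quantitative HTS format, compounds at 15 concentrations were applied to HepG2 cells double-transfected with hCAR and CYP2B6-2.2kb under 50 nM CITCO stimulation; live-cell protease activity was read after 23 hr via CellTiter-Fluor.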
# [4] = target: Nuclear receptor subfamily 1 group I member 3 (Homo sapiens) (UniProt Q14994); assay: qHTS assay to identify small molecule antagonists of the constitutive androstane receptor (CAR) signaling pathway (AID 1224838); also: nearly all actives have a fitted effect of over 40% in size
# Summary of the method: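 CITCO-stimulated (50 nM final) HepG2 cells stably transfected with hCAR and CYP2B6-2.2kb luciferase were exposed to compounds at 15 concentrations for 24 h at 37 C/5% CO2. A luciferase reagent was added and luminescence recorded after 30 min.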
# [5] = target: Nuclear receptor subfamily 1 group I member 3 (Homo sapiens) (UniProt Q14994); assay: qHTS assay to identify small molecule agonists of the constitutive androstane receptor (CAR) signaling pathway (AID 1224839);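 also: HepG2 cells stably carrying human CAR and a CYP2B6 luciferase reporter; nearly all actives have a fitted effect of over 15% in size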
# Summary of the method: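 HepG2 cells stably expressing hCAR and a CYP2B6-2.2kb luciferase reporter were treated with compounds at 15 concentrations plus 0.75 uM PK11195 (final) for 24 h at 37 C; luminescence was read after ONE-Glo addition.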
# [6] = qHTS assay to identify small molecule antagonists of the estrogen related receptor signaling pathway with the pleiotropic PPARgamma coactivator (PGC) from Tox21 10K library - cell viability counter screen (AID 1224840; active = well fitted cell-killing curve with a large enough effect in the repeat runs, not every such curve was filed as active; also: nearly all actives have a fitted effect of over 40% in size)
# Summary of the method: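 Viability counter screen, PGC/ERR cells: 17.5 h compound exposure at 37 C, CellTiter-Fluor fluorescence endpoint.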
# [7] = qHTS assay to identify small molecule antagonists of the estrogen related receptor signaling pathway with the pleiotropic PPARgamma coactivator (PGC) from Tox21 10K library (AID 1224841; call rule not given here; also: actives are mostly falling curves and most rising ones were filed inactive; nearly all actives have a fitted effect of over 50% in size)
# Summary of the method: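 In the PGC/ERR line, DMSO solutions of test chemicals are pin-delivered to 2,000 cells/well six hours after dispensing. Following eighteen hours' incubation, One-Glo reagent is added and luminescence recorded.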
# [8] = qHTS assay to identify small molecule agonists of the hypoxia (HIF-1) signaling pathway - cell viability counter screen (AID 1224844; calls by dose curve; also: nearly all actives have a fitted effect of over 50% in size)
# Summary of the method: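 Same wells as the HIF-1 reporter screen; ME-180 cells carrying HRE-bla, 17 hr treatment at 37C; CellTiter-Glo luminescence read after 30 min at room temperature.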
# [9] = qHTS assay to identify small molecule agonists of H2AX (AID 1224845; active = well fitted activation curve with a large enough effect in the signal ratio in the repeat runs, not every such curve was filed as active; the % refers to the signal ratio)
# Summary of the method: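 Phospho-H2AX Ser139 measured by HTRF (ex 320 nm; em 665 and 620 nm) after 24 hr antibody incubation. Compounds, 15 concentrations, 0.76% DMSO, were applied to CHO-K1 cells for 3hr at 37C before lysis.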
# [10] = qHTS assay to identify small molecule agonists of the hypoxia (HIF-1) signaling pathway (AID 1224846; active = well fitted activation curve with a large enough effect in the signal ratio in the repeat runs, not every such curve was filed as active; the % refers to the signal ratio)
# Summary of the method: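 In ME-180 cells bearing an HRE-bla construct, 17 h treatment with DMSO-dissolved compounds at 37C was followed by CCF4-AM loading to quantify reporter induction.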
# [11] = qHTS assay to identify small molecule agonists of H2AX - cell viability counter screen (AID 1224847; calls by dose curve; also: nearly all actives have a fitted effect of over 30% in size; also: potency is read from the fitted curve at half-maximal effect)
# Summary of the method: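 Wild-type CHO-K1 cells (10% FBS medium) were plated overnight at 37C, exposed to compounds at 15 concentrations for 3 hr at 37C (0.76% DMSO final), and viability was read as CellTiter-Glo luminescence after 30 min at room temperature.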
# [12] = qHTS assay to identify small molecule antagonists of the estrogen related receptor (ERR) signaling pathway from Tox21 library (AID 1224848); also: nearly all actives have a fitted effect of over 50% in size
# Summary of the method: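 Luciferase luminescence (ONE-Glo, 30 min room temperature) was the read-out. Cells of the NTP-supplied ERR line, 2,000 per well, were given 6 h at 37 C before compound addition in DMSO and 18 h exposure at 37 C.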
# [13] = qHTS assay to identify small molecule agonists of the estrogen related receptor (ERR) signaling pathway from Tox21 library (AID 1224849; calls by dose curve; also: nearly all actives have a fitted effect of over 15% in size); details: ERR reporter cell line, ONE-Glo luciferase, 18 h; at 92.4 µM (top of the series) unless noted
# Summary of the method: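 Reporter cells (ERR, NTP source) treated with Tox21 10K compounds 18 h, 37 C. Readout: ONE-Glo luminescence, 30 min RT.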
# [14] = qHTS RealTime-Glo MT Cell Viability Assay in HepG2 cells - 24 hour (AID 1224867); also: nearly all actives have a fitted effect of over 50% in size
# Summary of the method: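 HepG2 cells were seeded at 600 cells/well together with NanoLuc luciferase and a cell-permeant prosubstrate, preincubated 5 h at 37 C/5% CO2, then pin-dosed with compounds in DMSO. Nonlytic luminescence from viable cells was read at each time point.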
# [15] = qHTS RealTime-Glo MT Cell Viability Assay in HEK293 cells - 32 hour (AID 1224868); also: nearly all actives have a fitted effect of over 50% in size; also: potency is read from the fitted curve at half-maximal effect
# Summary of the method: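 HEK293 cells were seeded at 600 cells/well together with NanoLuc luciferase and cell-permeant prosubstrate, preincubated 5 h at 37 C/5% CO2, then given compound in DMSO by pintool. Luminescence from viable-cell prosubstrate reduction was read repeatedly over 40 h.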
# [16] = A CellTox Green Cytotoxicity Assay to monitor cytotoxicity in HEK293 cells - 0 hour (AID 1224869); also: nearly all actives have a fitted effect of over 50% in size
# Summary of the method: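 Homogeneous no-lysis format: HEK293 cell suspension mixed with CellTox Green reagent, seeded, incubated 5 h at 37 C/5% CO2, then dosed by pintool with compound in DMSO.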
# [17] = target: Thyrotropin receptor (Homo sapiens) (UniProt P16473); assay: qHTS assay to identify small molecule agonists of the thyroid stimulating hormone receptor (TSHR) signaling pathway (AID 1224843; calls by dose curve; also: nearly all actives have a fitted effect of over 45% in size)
# Summary of the method: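 Agonist activity read as cAMP rise via d2/cryptate HTRF competition, 1 h room-temperature detection, in HEK293 cells expressing TSHR. Fifteen-point titrations, each run in triplicate, with a 30 min room-temperature incubation beforehand.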
# [18] = qHTS assay to identify small molecule agonists of the estrogen related receptor signaling pathway with the pleiotropic PPARgamma coactivator (PGC) from Tox21 10K library (AID 1224842); also: nearly all actives have a fitted effect of over 15% in size
# Summary of the method: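 Luminescence from One-Glo (30 min, room temperature) measured after PGC/ERR cells had 18 h at 37 C with pinned compound (23 nL in DMSO). Cells had been seeded at 2,000 per well and pre-incubated 6 h.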
# [19] = qHTS assay to identify small molecule agonists of the constitutive androstane receptor (CAR) signaling pathway - cell viability counter screen (AID 1224836); also: nearly all actives have a fitted effect of over 45% in size
# Summary of the method: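 HepG2 cells stably carrying hCAR and a CYP2B6-2.2kb reporter were plated 4 h, then given compounds at 15 concentrations plus PK11195 (final 0.75 uM). After 23 h at 37 C, viability was read by CellTiter-Fluor fluorescence.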
# Sequence of Thyrotropin receptor (Homo sapiens) (P16473 whole entry, looked up): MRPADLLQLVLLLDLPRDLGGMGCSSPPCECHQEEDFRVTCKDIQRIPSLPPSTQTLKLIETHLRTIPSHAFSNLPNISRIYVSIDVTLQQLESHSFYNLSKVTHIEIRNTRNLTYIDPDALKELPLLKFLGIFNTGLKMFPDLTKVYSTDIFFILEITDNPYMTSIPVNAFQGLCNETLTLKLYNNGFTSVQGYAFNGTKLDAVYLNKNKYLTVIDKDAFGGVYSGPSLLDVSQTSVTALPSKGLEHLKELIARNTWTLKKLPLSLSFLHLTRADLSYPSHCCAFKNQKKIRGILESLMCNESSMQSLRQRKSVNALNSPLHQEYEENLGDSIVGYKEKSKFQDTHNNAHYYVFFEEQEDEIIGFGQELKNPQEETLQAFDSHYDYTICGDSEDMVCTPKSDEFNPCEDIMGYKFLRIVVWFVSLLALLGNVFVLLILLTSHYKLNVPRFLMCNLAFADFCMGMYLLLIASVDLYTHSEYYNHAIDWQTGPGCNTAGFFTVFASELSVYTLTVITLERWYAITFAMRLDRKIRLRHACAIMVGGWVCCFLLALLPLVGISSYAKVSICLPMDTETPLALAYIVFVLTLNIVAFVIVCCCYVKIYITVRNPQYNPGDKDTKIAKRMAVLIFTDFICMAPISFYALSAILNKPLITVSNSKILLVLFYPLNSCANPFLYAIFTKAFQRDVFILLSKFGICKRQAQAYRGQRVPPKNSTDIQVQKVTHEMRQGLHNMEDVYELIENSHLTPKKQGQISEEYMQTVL
# Sequence of Luciferin 4-monooxygenase (Photinus pyralis) (P08659 whole entry, looked up): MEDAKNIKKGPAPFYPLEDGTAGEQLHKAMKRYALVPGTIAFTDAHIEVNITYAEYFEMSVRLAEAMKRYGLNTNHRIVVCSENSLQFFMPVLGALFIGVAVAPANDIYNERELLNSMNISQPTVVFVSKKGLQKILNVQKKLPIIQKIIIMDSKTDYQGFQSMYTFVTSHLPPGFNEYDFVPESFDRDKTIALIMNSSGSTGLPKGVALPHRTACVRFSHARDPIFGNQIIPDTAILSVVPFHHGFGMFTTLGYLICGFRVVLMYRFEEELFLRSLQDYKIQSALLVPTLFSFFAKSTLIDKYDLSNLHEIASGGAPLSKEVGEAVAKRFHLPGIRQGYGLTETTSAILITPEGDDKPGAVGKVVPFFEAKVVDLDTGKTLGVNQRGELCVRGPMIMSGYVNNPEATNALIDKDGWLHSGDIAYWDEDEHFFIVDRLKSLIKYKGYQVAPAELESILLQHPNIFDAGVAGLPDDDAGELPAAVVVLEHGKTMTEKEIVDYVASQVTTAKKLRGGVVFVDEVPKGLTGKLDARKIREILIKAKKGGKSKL
# Sequence of Nuclear receptor subfamily 1 group I member 3 (Homo sapiens) (Q14994 whole entry, looked up): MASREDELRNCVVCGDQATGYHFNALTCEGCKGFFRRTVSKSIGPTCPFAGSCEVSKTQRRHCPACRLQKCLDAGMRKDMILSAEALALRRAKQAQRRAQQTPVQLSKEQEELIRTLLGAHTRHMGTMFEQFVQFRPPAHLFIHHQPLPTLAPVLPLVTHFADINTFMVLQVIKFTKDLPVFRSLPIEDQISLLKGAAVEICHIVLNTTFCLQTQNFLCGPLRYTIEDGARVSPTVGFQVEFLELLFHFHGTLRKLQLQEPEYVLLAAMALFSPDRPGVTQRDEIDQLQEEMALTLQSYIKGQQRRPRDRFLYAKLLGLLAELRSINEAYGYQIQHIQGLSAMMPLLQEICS
SMILES,Potency [1],Potency [2],Potency [3],outcome [4],Potency [5],outcome [6],Potency [7],outcome [8],outcome [9],outcome [10],Potency [11],Potency [12],"activity change, positive = activation [13]",outcome [14],Potency [15],outcome [16],Potency [17],outcome [18],Potency [19]
CCC(C=O)CC,inactive,inactive,inactive,inactive,inactive,inactive,inactive,inactive,inactive,inactive,inactive,inactive,2.68%,inactive,inactive,inactive,,,
COc1cc2c(cc1OC)C(=O)CC2,inactive,inactive,inactive,inactive,inactive,inactive,,inactive,inactive,inactive,inactive,,,inactive,inactive,inactive,inactive,,
CCCCCCCCCCCCCC,inactive,inactive,inactive,inactive,inactive,inactive,inactive,inactive,inactive,,inactive,inactive,2.93%,inactive,inactive,inactive,inactive,inactive,
O=C(O)Cc1ccc(Cl)cc1Cl,inactive,inactive,inactive,,,inactive,,inactive,inactive,inactive,inactive,,,inactive,inactive,inactive,inactive,,
CCn1ccc(NS(=O)(=O)c2ccc(N)cc2)nc1=O,inactive,inactive,inactive,inactive,inactive,inactive,inactive,inactive,inactive,inactive,inactive,inactive,3.61% [at 42.5 µM],inactive,inactive,inactive,inactive,inactive,
CCN1CCc2nc(N)oc2CC1,inactive,inactive,inactive,inactive,inactive,inactive,,inactive,inactive,,inactive,,,inactive,inactive,inactive,inactive,,
OC[C@H](Cc1cccc(O)c1)[C@H](CO)Cc1cccc(O)c1,inactive,,inactive,inactive,inactive,inactive,inactive,inactive,inactive,,inactive,,-21.1%,inactive,inactive,inactive,,inactive,inactive
O=C1c2ccccc2C(=O)c2cc(S(=O)(=O)O)ccc21,inactive,,inactive,inactive,inactive,inactive,,inactive,inactive,inactive,inactive,,,inactive,,inactive,inactive,,inactive
Cc1cc(Cl)c(C)cc1Cl,inactive,inactive,inactive,inactive,inactive,,inactive,inactive,inactive,,inactive,inactive,-5.35%,inactive,inactive,inactive,,inactive,
CC(CC=O)CCCC(C)(C)O (stereo not given),inactive,inactive,,,,inactive,inactive,inactive,inactive,inactive,inactive,inactive,,inactive,inactive,inactive,,inactive,inactive
CCCCOCCOC(=O)COc1nc(Cl)c(Cl)cc1Cl,inactive,inactive,,,,inactive,inactive,,inactive,,inactive,inactive,0.145%,inactive,inactive,inactive,,inactive,inactive
CN1C(C)(C)CCCC1(C)C,,inactive,inactive,,,inactive,,inactive,inactive,,inactive,,,inactive,inactive,inactive,inactive,,inactive
O=C(Nc1ccc(Cl)c(Cl)c1)C1CC1,inactive,,,inactive,,inactive,inactive,inactive,inactive,inactive,inactive,,-22.3% [at 42.5 µM],inactive,9.52 µM (active),inactive,inactive,inactive,inactive
Cc1c(I)c(=O)n(-c2ccccc2)n1C,,inactive,inactive,inactive,inactive,inactive,inactive,inactive,inactive,,inactive,inactive,2.79% [at 42.5 µM],inactive,inactive,inactive,inactive,inactive,inactive
CCCC/C=C/C=C\C=O,,inactive,inactive,inactive,inactive,inactive,,,inactive,,1.6 µM (active),,,inactive,inactive,inactive,inactive,,inactive
CC(COC(C)(C)C)OCCCO (stereo not given),,inactive,inactive,inactive,inactive,inactive,inactive,inactive,inactive,inactive,inactive,inactive,3.31%,inactive,,inactive,inactive,inactive,inactive
NNc1nnc(NN)c2ccccc12,,17.4 µM (active),inactive,inactive,inactive,,,inactive,inactive,inactive,inactive,,,inactive,inactive,inactive,inactive,,inactive
